PubChem BioAssay AID1159580 (chemical genetic matrix, 2015)
“And” between values parts separate entries of the source, which are not always exact repeats. Equal values may be shown once. In all, about 5,500 compounds went through this assay and about 2,000 (36%) were called active. Not shown: some 18% with an inconclusive outcome. No stated cut-off is given here; in the data, active means normalized growth mostly below about 0.91 (no sharp cut-off); inconclusive means no clear call, values can overlap the other calls; inactive means mostly above about 0.92. The list shows a part of the results.

Assay: chemical genetic growth profiling, strain panel (AID 1159580);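 further: tested at 20 µM; growth read once vehicle control cultures reached saturation at 30 °C; 1 = growth at the plate median or of vehicle wells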
Details: S. cerevisiae deletion strains, growth OD

Measured: normalized growth

COc1ccc2cc1Oc1ccc(cc1)C[C@H]1c3cc(c(OC)cc3CCN1C)Oc1c(OC)c(OC)cc3c1[C@H](C2)N(C)CC3
active: locus YAL021C, strain ccr4, stronger effect = lower value 0.853 | locus YBR021W, strain FUR4, stronger effect = lower value 0.596 | locus YDR069C, strain doa4, stronger effect = lower value 0.733 | locus YDR388W, stronger effect = lower value 0.241 | locus YFR010W, strain ubp6, stronger effect = lower value 0.854
inactive: locus YAL013W, strain DEP1, stronger effect = lower value 1.01 | locus YAL026C, strain drs2, stronger effect = lower value 1 | locus YAL030W, strain snc1, stronger effect = lower value 1.01 | locus YBL061C, strain skt5, stronger effect = lower value 1.01 | locus YBR009C, strain hhf1, stronger effect = lower value 0.982 | locus YBR023C, strain chs3, stronger effect = lower value 1.01 | locus YBR171W, strain sec66, stronger effect = lower value 1.02 | locus YBR229C, strain ROT2, stronger effect = lower value 1.01 | locus YBR231C, strain swc5, stronger effect = lower value 0.988 | locus YBR279W, strain paf1, stronger effect = lower value 0.998 | locus YCL011C, strain gbp2, stronger effect = lower value 0.988 | locus YCL016C, strain dcc1, stronger effect = lower value 0.968 | locus YCL029C, strain bik1, stronger effect = lower value 1.03 | locus YCL069W, strain vba3, stronger effect = lower value 1.01 | locus YCR088W, strain abp1, stronger effect = lower value 1.01 | locus YDL005C, strain med2, stronger effect = lower value 1 | locus YDL035C, strain GPR1, stronger effect = lower value 0.977 | locus YDL040C, strain nat1, stronger effect = lower value 1 | locus YDL074C, strain BRE1, stronger effect = lower value 0.972 | locus YDL101C, strain DUN1, stronger effect = lower value 1.01 | locus YDL134C, strain PPH21, stronger effect = lower value 1.01 | locus YDL185W, strain tfp1, stronger effect = lower value 1.01 | locus YDL192W, strain arf1, stronger effect = lower value 0.997 | locus YDR001C, strain nth1, stronger effect = lower value 1.02 | locus YDR101C, strain arx1, stronger effect = lower value 1.01 | locus YDR137W, strain rgp1, stronger effect = lower value 0.998 | locus YDR150W, strain NUM1, stronger effect = lower value 1.01 | locus YDR159W, strain sac3, stronger effect = lower value 1.02 | locus YDR162C, strain NBP2, stronger effect = lower value 0.974 | locus YDR195W, strain ref2 1.02 | locus YDR297W, strain sur2, stronger effect = lower value 1 | locus YDR318W, strain mcm21, stronger effect = lower value 1 | locus YDR334W, strain swr1, stronger effect = lower value 1.01 | locus YDR335W, strain msn5, stronger effect = lower value 0.999 | locus YDR392W, strain spt3, stronger effect = lower value 0.79 | locus YDR502C, strain sam2, stronger effect = lower value 0.99 | locus YEL003W, strain gim4, stronger effect = lower value 0.998 | locus YEL037C, strain rad23, stronger effect = lower value 0.989 | locus YEL061C, strain CIN8 (second series), stronger effect = lower value 1.01 | locus YEL061C, strain CIN8, stronger effect = lower value 1.01 | locus YER015W, strain faa2, stronger effect = lower value 0.997 | locus YER016W, strain bim1, stronger effect = lower value 1 | locus YER110C, stronger effect = lower value 1.03 | locus YER111C, strain swi4, stronger effect = lower value 0.997 | locus YER155C, strain BEM2 (second series), stronger effect = lower value 0.887 | locus YER155C, strain BEM2, stronger effect = lower value 1.03 | locus YER167W, strain BCK2, stronger effect = lower value 0.964 | locus YGL078C, strain dbp3, stronger effect = lower value 1.01 | locus YGL086W, strain mad1, stronger effect = lower value 0.983 | locus YGL167C, strain pmr1, stronger effect = lower value 1 | locus YGL173C, strain kem1, stronger effect = lower value 1.02 | locus YGL227W, strain vid30, stronger effect = lower value 0.997 | locus YGL240W, strain doc1, stronger effect = lower value 1.01 | locus YGL248W, strain PDE1, stronger effect = lower value 1 | locus YGL253W, strain hxk2, stronger effect = lower value 1.01 | locus YGR078C, strain PAC10, stronger effect = lower value 0.996 | locus YGR135W, strain pre9, stronger effect = lower value 0.931 | locus YGR229C, strain SMI1, stronger effect = lower value 0.993 | locus YGR252W, strain gcn5, stronger effect = lower value 0.855 | locus YHR013C, strain ard1, stronger effect = lower value 0.902 | locus YHR027C, strain rpn1, stronger effect = lower value 1.02 | locus YHR030C, strain SLT2, stronger effect = lower value 1.01 and 1 | locus YHR079C, strain IRE1 (second series), stronger effect = lower value 1.01 | locus YHR079C, strain IRE1, stronger effect = lower value 0.987 | locus YHR094C, strain hxt1, stronger effect = lower value 1.02 | locus YHR129C, strain ARP1, stronger effect = lower value 1.01 | locus YHR142W, strain chs7, stronger effect = lower value 1.01 | locus YHR200W, strain rpn10, stronger effect = lower value 0.989 | locus YIL066C, strain RNR3, stronger effect = lower value 1 | locus YIL073C, strain SPO22, stronger effect = lower value 1.31 | locus YIL125W, strain kgd1, stronger effect = lower value 1.01 | locus YIR030C, strain dcg1, stronger effect = lower value 1.02 | locus YJL092W, strain hpr5, stronger effect = lower value 1.01 | locus YJL095W, strain BCK1 (second series), stronger effect = lower value 1.02 | locus YJL095W, strain BCK1, stronger effect = lower value 1.02 and 1.06 | locus YJL115W, strain asf1, stronger effect = lower value 1.01 | locus YJL129C, strain trk1, stronger effect = lower value 1.01 | locus YJL134W, strain LCB3, stronger effect = lower value 1.02 | locus YJL154C, strain vps35, stronger effect = lower value 1 | locus YJL164C, strain tpk1, stronger effect = lower value 0.986 | locus YJL166W, strain qcr8, stronger effect = lower value 0.984 | locus YJL168C, strain set2, stronger effect = lower value 1.01 | locus YJL187C, strain SWE1 (second series), stronger effect = lower value 1 | locus YJR043C, strain POL32, stronger effect = lower value 0.996 | locus YJR066W, strain TOR1, stronger effect = lower value 0.955 | locus YJR075W, strain HOC1, stronger effect = lower value 0.924
